From the supplement of paper PMC6522484
± gives the standard deviation of the averaged measurements.

Assays:
DLD1 [1] = assay: cell viability (CellTiter-Glo) relative to plate median (fraction of plate median); higher = more viable cells; settings: 10 µM, treatment time 24 h
Outline: (§1)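 Each value averages two independent replicates in which the well signal was normalised to the plate median (webcellHTS2, additive, without log transformation). The signal was firefly luciferase or CellTiterGlo luminescence, read on parallel plates with a Tecan F500. The cells were colorectal cancer lines with stable lentiviral TCF/Wnt firefly luciferase reporters in 384-well plates, dosed 24 h after seeding with kinase inhibitor library compounds at a final 10 µM for 24 h.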

HCT116 [2] = assay: as above; settings: 10 µM; treatment time 24 h; reporter: TCF4/Wnt
Outline: as §1

SW480 [3] = assay: as above; settings: 10 µM; treatment time 24 h; reporter: 7TFP
Outline: as §1

DLD1 [4] = assay: TCF/Wnt firefly luciferase reporter signal relative to plate median (fraction of plate median); higher = higher Wnt reporter signal; settings: 10 µM, treatment time 24 h
Outline: as §1

HCT116 [5] = assay: as above; settings: 10 µM; treatment time 24 h; reporter: TCF4/Wnt
Outline: as §1

SW480 [6] = assay: as above; settings: 10 µM; treatment time 24 h; reporter: 7TFP
Outline: as §1

Row | Compound | cell viability (DLD1 [1]; reporter: 7TFP) | cell viability (DLD1 [1]; reporter: TCF4/Wnt) | cell viability (HCT116 [2]) | cell viability (SW480 [3]) | TCF/Wnt firefly luciferase reporter signal (DLD1 [4]; reporter: 7TFP) | TCF/Wnt firefly luciferase reporter signal (DLD1 [4]; reporter: TCF4/Wnt) | TCF/Wnt firefly luciferase reporter signal (HCT116 [5]) | TCF/Wnt firefly luciferase reporter signal (SW480 [6])
1 | COc1ccc2c3n(c(=NC(=O)c4cccnc4)nc2c1OC)CCN3 | 1.005 ± 0.0071 | 0.944 ± 0.026 | 0.958 ± 0.028 | 1.04 ± 0.042 | 0.858 ± 0.13 | 1.05 ± 0.1 | 1.12 ± 0.13 | 0.67 ± 0.33
2 | O=C(Nc1cccc(Cl)c1)Nc1ncc(CCNc2ncnc3ccsc23)s1 | 0.87 ± 0.023 | 0.8545 ± 0.0064 | 0.947 ± 0.03 | 0.922 ± 0.012 | 0.743 ± 0.15 | 0.952 ± 0.029 | 1.45 | 0.82 ± 0.061
3 | COc1cc(Nc2ncc(F)c(Nc3ccc4c(n3)N(COP(=O)(O)O)C(=O)C(C)(C)O4)n2)cc(OC)c1OC | 0.895 ± 0.046 | 0.896 ± 0.073 | 0.8 ± 0.055 | 0.919 ± 0.028 | 0.86 ± 0.098 | 0.919 ± 0.089 | 2.02 ± 1.6 | 0.588 ± 0.28
4 | O=C(Nc1cccc(Nc2ncc(Br)c(NCCc3cnc[nH]3)n2)c1)N1CCCC1 | 1.07 ± 0.05 | 1.02 ± 0.071 | 0.932 ± 0.016 | 1.16 ± 0.05 | 1.74 ± 0.31 | 1.39 ± 0.38 | 1.97 ± 0.11 | 1.33 ± 0.13
5 | Fc1cc(-c2cccc3ncc(-c4cnn(C5CCNCC5)c4)nc23)cc(F)c1CN1CCOCC1 | 0.974 ± 0.14 | 0.981 ± 0.055 | 1.01 ± 0.055 | 1.05 ± 0.12 | 1.04 ± 0.19 | 1.02 ± 0.089 | 0.967 ± 0.076 | 1.52
6 | Nc1cccc(-c2cc3c(Oc4cccc(O)c4)ncnc3[nH]2)c1 | 1.17 ± 0.085 | 1.06 ± 0.078 | 1.05 ± 0.028 | 0.92 ± 0.018 | 0.961 ± 0.098 | 1.01 ± 0.014 | 1.28 ± 0.085 | 0.966 ± 0.04
7 | Cc1[nH]c(/C=C2\C(=O)Nc3ccc(S(=O)(=O)Cc4c(Cl)cccc4Cl)cc32)c(C)c1C(=O)N1CCC[C@@H]1CN1CCCC1 | 0.691 ± 0.27 | 0.648 ± 0.43 | 0.826 ± 0.33 | 0.798 ± 0.34 | 0.7 ± 0.36 | 0.868 ± 0.16 | 0.7 ± 0.88 | 1.21 ± 0.028
8 | Oc1cccc(-c2nc(N3CCOCC3)c3oc4ncccc4c3n2)c1 | 0.906 ± 0.036 | 0.917 ± 0.038 | 0.862 ± 0.15 | 1.12 ± 0.05 | 0.717 ± 0.061 | 0.954 ± 0.093 | 0.869 ± 0.012 | 1.1 ± 0.24
9 | N#CC1(c2ccc(NC(=O)c3cccnc3NCc3ccncc3)cc2)CCCC1 [Apatinib (YN968D1)] | 1.14 ± 0.042 | 1.025 ± 0.0071 | 1.22 ± 0.035 | 0.912 ± 0.0092 | 0.975 ± 0.064 | 1.095 ± 0.0071 | 0.727 ± 0.39 | 0.761 ± 0.32
10 | N#Cc1c(O)c2c(-c3ccc(-c4ccccc4O)cc3)csc2[nH]c1=O | 1.13 ± 0.014 | 1.13 ± 0.071 | 1.25 | 0.922 ± 0.052 | 1.03 ± 0.014 | 0.96 ± 0.2 | 1.08 ± 0.064 | 0.976 ± 0.16
11 | CC1(C)CNc2cc(NC(=O)c3cccnc3NCc3ccncc3)ccc21 [Motesanib Diphosphate] | 1.015 ± 0.0071 | 0.978 ± 0.074 | 1.08 ± 0.021 | 0.8805 ± 0.0021 | 1.14 ± 0.12 | 0.952 ± 0.17 | 1.19 ± 0.19 | 0.971 ± 0.11
12 | Cc1c(NC(=O)OC[C@@H]2COCCN2)cn2ncnc(Nc3ccc4c(cnn4Cc4cccc(F)c4)c3)c12 | 1.04 | 0.97 ± 0.17 | 1.13 ± 0.22 | 1.01 ± 0.092 | 1.27 ± 0.099 | 1.32 ± 0.2 | 1.01 ± 0.036 | 1.3 ± 0.078
13 | COc1cc(Nc2ncc(F)c(Nc3ccc4c(n3)NC(=O)C(C)(C)O4)n2)cc(OC)c1OC | 1.1 ± 0.17 | 0.982 ± 0.054 | 1.11 ± 0.12 | 1.01 ± 0.037 | 1.05 ± 0.13 | 0.941 ± 0.044 | 1.24 ± 0.2 | 0.914 ± 0.57
14 | CCN1CCN(Cc2ccc(-c3cc4c(N[C@H](C)c5ccccc5)ncnc4[nH]3)cc2)CC1 | 0.92 ± 0.15 | 0.999 ± 0.1 | 0.938 ± 0.0014 | 1.115 ± 0.0071 | 0.905 ± 0.011 | 0.852 ± 0.22 | 1.08 ± 0.085 | 1.24 ± 0.057
15 | COc1cc2ncnc(Nc3ccc(F)c(Cl)c3)c2cc1NC(=O)/C=C/CN1CCCCC1 | 0.875 ± 0.16 | 1 ± 0.12 | 0.993 ± 0.024 | 1.16 ± 0.16 | 0.615 ± 0.035 | 0.531 ± 0.092 | 0.548 ± 0.0014 | 0.935 ± 0.071
16 | CNC(=O)c1cc(Oc2ccc(NC(=O)Nc3cc(C(C)(C)C)nn3-c3ccc4ncccc4c3)c(F)c2)ccn1 [DCC-2036 (Rebastinib)] | 1.1 ± 0.13 | 1.265 ± 0.0071 | 0.985 ± 0.035 | 1.08 ± 0.099 | 0.817 ± 0.021 | 0.755 ± 0.047 | 0.895 ± 0.2 | 0.746 ± 0.06
17 | Cc1nc(Nc2ncc(C(=O)Nc3c(C)cccc3Cl)s2)cc(N2CCN(CCO)CC2)n1 | 0.774 ± 0.11 | 0.898 ± 0.13 | 1.01 ± 0.035 | 1.06 ± 0.071 | 0.54 ± 0.063 | 0.487 ± 0.031 | 0.706 ± 0.078 | 0.615 ± 0.07
18 | CCS(=O)(=O)c1cccc(-c2cc(C(=O)NC3CCN(C)CC3)c(C)c3[nH]c4ncc(C)cc4c23)c1 | 1.06 ± 0.071 | 1.1 ± 0.057 | 0.522 ± 0.23 | 0.965 ± 0.026 | 1.25 ± 0.078 | 1.215 ± 0.0071 | 0.565 ± 0.24 | 0.834 ± 0.1
19 | CC(C)n1nc(-c2ccc3oc(N)nc3c2)c2c(N)ncnc21 | 0.832 ± 0.15 | 0.916 ± 0.016 | 0.624 ± 0.1 | 1.04 ± 0.072 | 0.341 ± 0.062 | 0.509 ± 0.071 | 0.569 ± 0.26 | 0.704 ± 0.15
20 | C[C@H](NC(=O)/C(C#N)=C/c1cccc(Br)n1)c1ccccc1 | 0.579 ± 0.082 | 0.529 ± 0.0085 | 0.183 ± 0.0028 | 0.899 ± 0.0057 | 0.041 ± 0.011 | 0.057 ± 0.015 | 0.0323 ± 0.02 | 0.0234 ± 0.012
21 | CNC(=O)c1cc(COc2nnc(Nc3ccc(Cl)cc3)c3ccoc23)ccn1 [Telatinib (BAY 57-9352)] | 1.13 ± 0.23 | 0.987 ± 0.033 | 1.05 ± 0.079 | 0.972 ± 0.024 | 1.32 ± 0.05 | 1.09 ± 0.13 | 1.08 ± 0.25 | 1.08 ± 0.14
22 | CCCCOc1c(C(=O)c2c(F)cc(C)cc2F)c[nH]c2nncc1-2 | 1.075 ± 0.0071 | 1.02 | 1.13 ± 0.085 | 0.862 ± 0.067 | 0.489 ± 0.005 | 0.617 ± 0.071 | 0.879 ± 0.098 | 0.391 ± 0.12
